# Measurements published in PubChem BioAssay (NCI).
# Where “and” joins values, the source holds several entries; their conditions need not be identical. Equal values may be shown once. This is part of a sample that, as a whole, favours compounds with a hit. Of some 83,000 tested, about 20% had one in any assay.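 The test compound was applied at a single concentration to cells in 96-well plates for 48 hours, and percent growth was recorded.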 Calls of active or inactive are those of the source.
# System: IGROV1 ovarian
# Experiment: NCI-60 one-dose screen, 48 h (100 = growth as untreated, 0 = no growth, -100 = all killed)
# Conditions: 10 µM
# Method: Growth inhibition of the IGROV1 human tumor cell line is measured as a screen for anti-cancer activity. Cells are grown in 96 well plates and exposed to the test compound for 48 hours. Compounds are tested at a single concentration, which is 10^-5 M for most compounds. The reported endpoint is percent growth (GI% or GIPRCNT), where numbers from 0 - 100% represent growth inhibition, and numbers from -100% - 0 represent cell death. For example, a value of 40 represents 60% growth inhibition. A value of 0 means no net growth occurred over the course of the experiment. A value of -40 indicates 40% of cells at the beginning of the experiment died by the end of the experiment. A value of -100 means all cells are dead at the end of the experiment.
# NCI-60 Human Tumor Cell Lines Screen was performed using the standard one-dose NCI protocol, which is described in more detail at https://dtp.cancer.gov/discovery_development/nci-60/default.htm.
# Compounds with GIPRCNT values below 10 were considered active. Activity score was based on GIPRCNT using the following formula: […]
# Score is 0 for GIPRCNT values of 100 or above, 50 for GIPRCNT values of 0, and 100 for GIPRCNT values of -100.
row,SMILES,growth
1,NC(=O)c1cc([N+](=O)[O-])c(Cl)c([N+](=O)[O-])c1Cl,27.6% (inactive)
2,O=[N+]([O-])c1ccc(Br)c([N+](=O)[O-])c1,63.5% (inactive)
3,O=S(=O)(F)c1ccc(Cl)cc1,113% (inactive)
4,CC1CCC2(OC1)OC1C(O)C3C4CCC5CC(OC6OC(CO)C(OC7OC(CO)C(O)C(OC8OCC(O)C(O)C8O)C7OC7OC(CO)C(O)C(OC8OC(CO)C(O)C(O)C8O)C7O)C(O)C6O)C(O)CC5(C)C4CCC3(C)C1C2C (stereo not given),-47.7% (active)
5,Cc1cc(C(C)(C)c2ccc(O)c(C)c2)ccc1O,106% (inactive)
6,CC[C@@]1(O)C[C@H](OC2CC(N(C)C)C(O)C(C)O2)c2c(cc3c(c2O)C(=O)c2c(O)ccc(O)c2C3=O)[C@H]1C(=O)OC (stereo not given in full),-68.3% (active)
7,O=C(CCl)Nc1ccc(Cl)cc1,-4.08% (active)
8,C[C@@H]1C[C@@H]([C@H](O)CC2CC(=O)NC(=O)C2)C(=O)[C@@H](C)C1,11.3% (inactive)
9,COc1ccc(/C=C\[N+](=O)[O-])cc1OC,-5.78% (active) and 59.2% (inactive)
10,COc1ccccc1[As]=[As]c1ccccc1OC (stereo not given),-76.9% (active)
11,CC/C(=C/c1ccc(OC)cc1OC)[N+](=O)[O-],39.6% (inactive)
12,CN(CCCl)c1ccc(/C=C/C2=[N+](C)c3ccccc3C2(C)C)cc1,35.1% (inactive)
13,COc1cc2c(cc1OC)C13CCN4CC5=CCOC6CC(=O)N2C1C6C5CC43 (stereo not given),106% (inactive)
14,COS(=O)(=O)c1ccccc1,120% (inactive)
15,N#CCc1ccccc1,115% (inactive)
16,COc1ccccc1/C=C/[N+](=O)[O-],53% (inactive)
17,O=[P+](O)c1ccccc1,115% (inactive)
18,CC(C)C1(NC(=O)C2CC3c4cccc5[nH]cc(c45)CC3N(C)C2)OC2(O)C3CCCN3C(=O)C(Cc3ccccc3)N2C1=O (stereo not given),108% (inactive)
19,CC(=O)[O][Hg][c]1c(C)c(C)cc(C)c1C,-73.2% (active)
20,COc1cc(/C=C\[N+](=O)[O-])ccc1O,80.8% (inactive) and 75.4% (inactive)

row,SMILES,growth
1,ClCc1ccc2ccccc2n1,78.2% (inactive)
2,CC(=O)Nc1c2sscc-2n(C)c1=O,-88.4% (active)
3,[Cl][Sn]([c]1ccccc1)([c]1ccccc1)[c]1ccccc1,-76.8% (active)
4,CCOP(=O)(OCC)C(O)c1ccccc1Cl (stereo not given),93.5% (inactive)
5,O=c1[nH]c2ccccc2n1C1CCN(CCCC(c2ccc(F)cc2)c2ccc(F)cc2)CC1,71.3% (inactive) and 55.5% (inactive)
6,COc1cc([N+](=O)[O-])c2ncccc2c1[N+](=O)[O-],23.1% (inactive)
7,Cc1cc([N+](=O)[O-])c2ccccc2[n+]1[O-],46.8% (inactive) and 5.5% (active)
8,NC(=O)c1cc([N+](=O)[O-])c(Cl)c([N+](=O)[O-])c1,102% (inactive)
9,C=C1C(=O)O[C@@H]2C[C@@H](C)[C@@H]3C=CC(=O)[C@@]3(C)[C@@H](O)[C@H]12,-90.5% (active)
10,COc1cc(/C=C/[N+](=O)[O-])cc(Br)c1OC,1.74% (active)
11,O=[N+]([O-])/C=C\c1ccc2c(c1)OCO2,27.6% (inactive)
12,COC12C(COC(N)=O)C3=C(C(=O)C(C)=C(N)C3=O)N1CC1C2N1C (stereo not given),24.4% (inactive)
13,C/C(=C\c1ccc(Cl)c(Cl)c1)[N+](=O)[O-],-55.8% (active) and 111% (inactive)
14,COc1cc(/C=C/[N+](=O)[O-])cc(OC)c1OC,-22% (active)
15,[Cl][Hg][c]1ccc2ccccc2c1,-76.6% (active)
16,C[CH2][Hg][S]c1ccccc1C(=O)O,16.9% (inactive)
17,C=NCC#N,110% (inactive) and 115% (inactive)
18,O=C(CBr)Nc1ccccc1,106% (inactive)
19,CCCCCCCC[N+]12CN3CN(CN(C3)C1)C2,108% (inactive)
20,CC[C@@H](C)[C@@H]1NC(=O)C(NC(=O)C(CC(C)C)N(C)C(=O)C2CCCN2C(=O)C(C)O)C(C)OC(=O)C(Cc2ccc(OC)cc2)N(C)C(=O)C2CCCN2C(=O)C(CC(C)C)NC(=O)C(C)C(=O)C(C(C)C)OC(=O)C[C@H]1O (stereo not given in full),-40.4% (active)
